Screening data from PubChem BioAssay.
This excerpt belongs to a sample that is enriched for hits.
RMI-FANCM inh = blocks RMI1/RMI2 complex binding to FANCM MM2 peptide | actives 0.58% (n = 70,000) | AID 1159607 | FP signal (polarization) at 33 µM | Fluorescence polarization, RMI core complex with F-MM2 peptide; hits give low values; in the data active = FP signal below about 40
Numbers without * were called inactive; ! = not confirmed by another sample.

Screening CCc1ccc(NC(=O)Cn2nc3ccc(SC(C)(C)C)nn3c2=O)cc1 returned RMI-FANCM inh 63.
CN(C)c1ccc(/C=C/c2ccccc2)cc1 was read as RMI-FANCM inh 54.
For O=C(CSc1nc2c(oc3ccccc32)c(=O)n1CC1CCCO1)Nc1cccc(Cl)c1 (stereo not given) the results were RMI-FANCM inh 67.
For COc1ccc(N2CCN(C(=O)C34CCC(C)(C(=O)C3)C4(C)C)CC2)cc1 (stereo not given) the results were RMI-FANCM inh 63.
`O=C(Cc1nc2ccccc2s1)c1ccc(O)cc1O` gave RMI-FANCM inh 24*.
O=C(NCc1ccc2[nH]c3c(c2c1)CCCC3)c1cccs1 was read as RMI-FANCM inh 45.
`O=C(O)c1cc(O)c2c(c1)[C@@H]([C@H]1c3cc(C(=O)O)cc(O)c3C(=O)c3c(O[C@H]4O[C@H](CO)[C@@H](O)[C@H](O)[C@H]4O)cccc31)c1cccc(O[C@H]3O[C@H](CO)[C@@H](O)[C@H](O)[C@H]3O)c1C2=O` gave RMI-FANCM inh 22*.
O=C(Cc1csc(Nc2cccc(C(F)(F)F)c2)n1)NCc1ccccn1 was read as RMI-FANCM inh 44.
`CSc1scc2c1-c1nc(SCC(=O)C(C)(C)C)ncc1CC2` gave RMI-FANCM inh 58.
Screening O=C(Nc1csc(-c2ccc(Oc3ccc(-c4nc(NC(=O)c5cc(Cl)sc5Cl)cs4)cc3)cc2)n1)c1cc(Cl)sc1Cl returned RMI-FANCM inh 65.
Screening CCOc1ccc2[nH]cc(S(=O)(=O)c3ccc(C(C)(C)C)cc3)c(=O)c2c1 returned RMI-FANCM inh 63.
`O=P(CCl)(CCl)OCCOP(=O)(CCl)CCl` gave RMI-FANCM inh 58.
`CCOC(=O)Cn1cnc2c(oc3nc(-c4ccccc4)cc(-c4ccccc4)c32)c1=O` gave RMI-FANCM inh 71.
CCOC(=O)N1CCc2c(sc(NC(=O)CCSc3ccc(Cl)cc3)c2C(N)=O)C1 was read as RMI-FANCM inh 58.
`O=c1[nH]c2c(s1)C(c1ccc(Cl)cc1)C1C3CCC(C3)C1S2` (stereo not given) gave RMI-FANCM inh 16*.
O=C(O)c1cccc2cccc(-c3cccc4cccc(C(=O)O)c34)c12 was read as RMI-FANCM inh 53.
Screening CC(=O)/C(=N/OCc1ccc(C#N)cc1)c1ccc2c(c1)OCO2 returned RMI-FANCM inh 52.
Screening NS(=O)(=O)c1ccc(N=Cc2cc(Br)ccc2O)cc1 returned RMI-FANCM inh 48.
COC(=O)c1sccc1N/N=C(\C#N)C(=O)c1ccc(Cl)cc1 was read as RMI-FANCM inh 58.
Screening Cc1ccc2nc(C)c(NC(=O)Cc3ccccc3)c(=O)n2c1 returned RMI-FANCM inh 73.
Screening CCN(C1CCCCC1)S(=O)(=O)c1ccc(C(=O)Nc2cc(C)nn2C)cc1 returned RMI-FANCM inh 66.
Screening NC(=O)c1ccsc1NC(=O)c1cc(-c2ccccc2)nc2ccccc12 returned RMI-FANCM inh 61.
Screening CCOc1ccccc1N1C(=O)/C(=C/C=C/c2ccco2)SC1=S returned RMI-FANCM inh 14*.
Screening C=CCN1CCCC1CNC(=O)c1cc2[nH]nnc2cc1OC (stereo not given) returned RMI-FANCM inh 61.
Screening CC1CCc2oc3c(cc(NS(=O)(=O)c4cccs4)c4ccccc43)c2C1 (stereo not given) returned RMI-FANCM inh 64.
Screening O=C1c2cccc3cc([N+](=O)[O-])cc(c23)C(=O)N1CCCN1CCOCC1 returned RMI-FANCM inh 17*.
COc1cc(C(=O)O/N=C\c2ccccc2OC(F)(F)F)cc(OC)c1OC was read as RMI-FANCM inh 50.
`Cc1ccnc(NC(=O)CC(C)n2cncn2)c1` (stereo not given) gave RMI-FANCM inh 63.
For O=C(NC(c1ccccc1)c1ccccc1)N1CCC(c2nnc(-c3ccco3)o2)CC1 the results were RMI-FANCM inh 60.
Cc1noc(C)c1C(=O)O/N=C(\c1cccs1)C(C)(C)C was read as RMI-FANCM inh 58.
Screening O=C(CCc1ccc(O)cc1)N/N=C\c1cc(Cl)cc(Cl)c1O returned RMI-FANCM inh 37*.
For COc1ccc(-c2ccc(=O)n(CCNC(=O)Nc3ccc(C)c(F)c3)n2)cc1OC the results were RMI-FANCM inh 69.
`O=c1cc(O)cc(/C=C/c2ccc(O)c(O)c2)o1` gave RMI-FANCM inh 15*.
Screening O=C(/C=C/c1ccc([N+](=O)[O-])s1)Nc1nc(-c2nc3ccccc3s2)cs1 returned RMI-FANCM inh 64.
Screening Nc1nc2ncc(C(=O)O)nc2c(=O)[nH]1 returned RMI-FANCM inh 53.
`COc1ccc(CCC(=O)Nc2cc(-c3ccco3)nn2-c2nc(C)c(C)c(=O)[nH]2)cc1` gave RMI-FANCM inh 41.
